# Data reported in ChEMBL document CHEMBL2218924, “A broad activity screen in support of a chemogenomic map for kinase signalling research and drug discovery” (Biochem J, 2013).
# How the values were obtained:
# [1] = target: MAP kinase-activated protein kinase 2 (Homo sapiens) (UniProt P49137); settings: at 10 µM
# [2] = target: MAP kinase-activated protein kinase 3 (Homo sapiens) (UniProt Q16644); settings: at 10 µM
# [3] = target: Serine/threonine-protein kinase MARK1 (Homo sapiens) (UniProt Q9P0L2); settings: at 1 µM
# [4] = target: Serine/threonine-protein kinase MARK1 (Homo sapiens) (UniProt Q9P0L2); settings: at 10 µM
# [5] = target: Dual specificity mitogen-activated protein kinase kinase 1 (Homo sapiens) (UniProt Q02750); settings: at 1 µM
# [6] = target: Dual specificity mitogen-activated protein kinase kinase 1 (Homo sapiens) (UniProt Q02750); settings: at 10 µM
# [7] = target: Maternal embryonic leucine zipper kinase (Homo sapiens) (UniProt Q14680); settings: at 1 µM
# [8] = target: Maternal embryonic leucine zipper kinase (Homo sapiens) (UniProt Q14680); settings: at 10 µM
# [9] = target: Misshapen-like kinase 1 (Homo sapiens) (UniProt Q8N4C8); settings: at 1 µM
# [10] = target: Misshapen-like kinase 1 (Homo sapiens) (UniProt Q8N4C8); settings: at 10 µM
# Misshapen-like kinase 1 (Homo sapiens), sequence (Q8N4C8 whole entry, looked up): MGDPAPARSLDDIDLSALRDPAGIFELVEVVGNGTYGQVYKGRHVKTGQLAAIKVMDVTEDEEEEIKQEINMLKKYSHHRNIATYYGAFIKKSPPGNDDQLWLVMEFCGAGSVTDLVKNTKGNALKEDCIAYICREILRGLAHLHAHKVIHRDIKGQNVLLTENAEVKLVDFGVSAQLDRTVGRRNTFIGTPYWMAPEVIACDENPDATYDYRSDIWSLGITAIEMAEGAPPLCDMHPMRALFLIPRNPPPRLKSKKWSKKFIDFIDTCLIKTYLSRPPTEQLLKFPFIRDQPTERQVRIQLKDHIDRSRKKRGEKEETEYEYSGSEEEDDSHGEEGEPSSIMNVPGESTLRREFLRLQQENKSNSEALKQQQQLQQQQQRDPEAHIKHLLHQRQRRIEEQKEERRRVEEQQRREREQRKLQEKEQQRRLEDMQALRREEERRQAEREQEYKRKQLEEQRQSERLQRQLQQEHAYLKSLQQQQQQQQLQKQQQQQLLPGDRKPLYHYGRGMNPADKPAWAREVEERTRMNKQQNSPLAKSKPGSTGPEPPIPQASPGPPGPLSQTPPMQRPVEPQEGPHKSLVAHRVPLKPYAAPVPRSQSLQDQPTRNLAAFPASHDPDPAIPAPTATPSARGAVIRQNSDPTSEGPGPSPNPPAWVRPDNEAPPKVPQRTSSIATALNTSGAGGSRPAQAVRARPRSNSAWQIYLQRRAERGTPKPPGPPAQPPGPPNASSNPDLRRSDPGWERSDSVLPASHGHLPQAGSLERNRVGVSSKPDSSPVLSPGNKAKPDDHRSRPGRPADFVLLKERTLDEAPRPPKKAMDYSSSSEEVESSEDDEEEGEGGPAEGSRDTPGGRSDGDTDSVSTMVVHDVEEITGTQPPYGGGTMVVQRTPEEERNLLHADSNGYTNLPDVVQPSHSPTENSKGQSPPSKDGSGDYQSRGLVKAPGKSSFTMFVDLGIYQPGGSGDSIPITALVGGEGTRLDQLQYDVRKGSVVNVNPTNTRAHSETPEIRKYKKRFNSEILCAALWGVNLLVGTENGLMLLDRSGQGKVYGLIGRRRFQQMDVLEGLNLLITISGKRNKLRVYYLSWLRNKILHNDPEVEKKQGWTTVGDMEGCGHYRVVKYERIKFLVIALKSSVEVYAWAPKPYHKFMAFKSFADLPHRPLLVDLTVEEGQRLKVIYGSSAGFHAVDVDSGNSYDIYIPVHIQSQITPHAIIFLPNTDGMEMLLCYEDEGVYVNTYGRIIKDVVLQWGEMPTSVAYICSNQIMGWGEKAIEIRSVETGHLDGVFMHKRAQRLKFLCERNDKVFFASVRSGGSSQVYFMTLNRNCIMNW
# Serine/threonine-protein kinase MARK1 (Homo sapiens), sequence (Q9P0L2 whole entry, looked up): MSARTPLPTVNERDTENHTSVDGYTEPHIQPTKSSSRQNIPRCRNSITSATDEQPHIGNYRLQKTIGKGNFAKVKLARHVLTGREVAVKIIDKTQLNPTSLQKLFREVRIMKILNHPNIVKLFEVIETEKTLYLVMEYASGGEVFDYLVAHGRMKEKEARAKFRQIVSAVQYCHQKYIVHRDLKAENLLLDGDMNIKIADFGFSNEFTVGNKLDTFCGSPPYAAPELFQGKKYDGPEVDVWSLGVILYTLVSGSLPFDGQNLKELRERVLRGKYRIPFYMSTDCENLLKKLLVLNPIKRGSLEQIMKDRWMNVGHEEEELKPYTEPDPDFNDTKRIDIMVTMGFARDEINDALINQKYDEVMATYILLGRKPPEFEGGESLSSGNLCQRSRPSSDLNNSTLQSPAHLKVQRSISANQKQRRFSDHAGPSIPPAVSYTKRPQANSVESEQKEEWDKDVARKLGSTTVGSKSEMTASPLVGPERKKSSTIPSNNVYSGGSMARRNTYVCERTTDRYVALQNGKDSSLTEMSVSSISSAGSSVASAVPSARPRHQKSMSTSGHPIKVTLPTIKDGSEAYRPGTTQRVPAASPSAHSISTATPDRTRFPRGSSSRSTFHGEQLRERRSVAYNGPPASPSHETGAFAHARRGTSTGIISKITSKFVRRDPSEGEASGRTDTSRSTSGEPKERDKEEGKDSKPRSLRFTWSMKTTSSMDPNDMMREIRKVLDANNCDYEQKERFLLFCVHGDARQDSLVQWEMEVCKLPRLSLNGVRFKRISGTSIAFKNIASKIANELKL
# MAP kinase-activated protein kinase 3 (Homo sapiens), sequence (Q16644 whole entry, looked up): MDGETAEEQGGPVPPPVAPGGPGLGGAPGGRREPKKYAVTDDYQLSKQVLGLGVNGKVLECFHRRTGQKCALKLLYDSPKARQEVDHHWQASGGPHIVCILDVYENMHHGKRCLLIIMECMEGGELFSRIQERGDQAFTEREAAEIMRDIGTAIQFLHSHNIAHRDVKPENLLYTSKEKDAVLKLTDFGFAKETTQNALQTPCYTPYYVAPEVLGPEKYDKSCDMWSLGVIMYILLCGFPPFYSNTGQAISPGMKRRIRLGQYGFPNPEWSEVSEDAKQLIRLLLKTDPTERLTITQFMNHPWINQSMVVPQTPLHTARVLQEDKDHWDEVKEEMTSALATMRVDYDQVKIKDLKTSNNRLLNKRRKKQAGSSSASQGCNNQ
# Maternal embryonic leucine zipper kinase (Homo sapiens), sequence (Q14680 whole entry, looked up): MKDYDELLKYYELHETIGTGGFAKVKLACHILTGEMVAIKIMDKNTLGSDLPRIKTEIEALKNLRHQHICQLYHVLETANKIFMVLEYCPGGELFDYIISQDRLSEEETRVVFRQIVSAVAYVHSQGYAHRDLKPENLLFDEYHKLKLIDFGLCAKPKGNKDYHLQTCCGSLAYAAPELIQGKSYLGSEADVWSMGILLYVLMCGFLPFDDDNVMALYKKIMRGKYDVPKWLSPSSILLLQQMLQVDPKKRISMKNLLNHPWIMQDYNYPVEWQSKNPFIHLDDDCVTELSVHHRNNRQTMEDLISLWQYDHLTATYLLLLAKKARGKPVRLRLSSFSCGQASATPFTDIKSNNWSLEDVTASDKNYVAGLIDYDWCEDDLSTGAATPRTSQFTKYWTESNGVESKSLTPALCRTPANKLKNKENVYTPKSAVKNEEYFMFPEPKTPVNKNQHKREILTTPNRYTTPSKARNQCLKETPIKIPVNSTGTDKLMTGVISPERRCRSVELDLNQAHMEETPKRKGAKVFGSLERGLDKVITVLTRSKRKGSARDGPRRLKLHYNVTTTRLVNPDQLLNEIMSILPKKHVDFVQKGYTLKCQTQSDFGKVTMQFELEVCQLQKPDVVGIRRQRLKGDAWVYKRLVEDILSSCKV
# Dual specificity mitogen-activated protein kinase kinase 1 (Homo sapiens), sequence (Q02750 whole entry): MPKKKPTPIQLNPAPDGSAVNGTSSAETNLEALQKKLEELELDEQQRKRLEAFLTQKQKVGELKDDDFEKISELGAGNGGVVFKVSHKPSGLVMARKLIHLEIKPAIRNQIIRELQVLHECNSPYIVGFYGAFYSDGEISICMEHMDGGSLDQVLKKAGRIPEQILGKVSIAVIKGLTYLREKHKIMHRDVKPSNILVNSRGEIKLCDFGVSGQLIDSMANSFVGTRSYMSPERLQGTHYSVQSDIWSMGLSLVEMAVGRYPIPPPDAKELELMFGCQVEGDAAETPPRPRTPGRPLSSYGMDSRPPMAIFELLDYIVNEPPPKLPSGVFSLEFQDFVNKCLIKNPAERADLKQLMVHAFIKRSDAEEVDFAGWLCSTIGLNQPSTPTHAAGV
# MAP kinase-activated protein kinase 2 (Homo sapiens), sequence (P49137 whole entry, looked up): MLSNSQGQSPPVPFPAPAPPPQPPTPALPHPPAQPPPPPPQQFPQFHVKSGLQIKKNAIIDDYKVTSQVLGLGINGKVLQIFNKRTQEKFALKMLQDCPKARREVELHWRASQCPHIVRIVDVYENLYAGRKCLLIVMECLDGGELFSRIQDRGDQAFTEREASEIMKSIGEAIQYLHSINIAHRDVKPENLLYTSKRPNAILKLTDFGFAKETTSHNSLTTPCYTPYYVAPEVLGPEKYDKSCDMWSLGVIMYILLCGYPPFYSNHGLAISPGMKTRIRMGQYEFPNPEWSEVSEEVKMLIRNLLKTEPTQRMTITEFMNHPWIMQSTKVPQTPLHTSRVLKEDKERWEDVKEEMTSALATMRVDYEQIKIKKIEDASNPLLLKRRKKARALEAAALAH
Compound,residual activity [1],residual activity [2],residual activity [3],residual activity [4],residual activity [5],residual activity [6],residual activity [7],residual activity [8],residual activity [9],residual activity [10]
Nc1n[nH]c2nnc(-c3c(-c4ccccc4)nn4ccccc34)cc12,94%,93%,83%,78%,89%,38%,91%,97%,89%,39%
CC#CC(=O)Nc1cc2c(Nc3ccc(F)c(Cl)c3)ncnc2cn1,92%,96%,87%,83%,111%,103%,76%,99%,96%,91%
O=C(O)c1ccc2c3c1cccc3c(=O)n1c3ccccc3nc21,95%,106%,81%,35%,94%,97%,91%,53%,,5%
CC(C)n1cnc2/c(=N/c3cccc(Cl)c3)nc(NCCO)[nH]c21,92%,116%,50%,26%,81%,91%,56%,16%,98%,69%
c1ccc(-c2n[nH]cc2-c2ccnc3ccccc23)nc1,109%,125%,93%,81%,,,97%,82%,72%,27%
CC(=O)c1ccc(N2CCOCC2)cc1O,,111%,93%,91%,102%,,90%,100%,108%,88%
COc1cc2ncnc(N3CCN(C(=O)Nc4ccc(Oc5ccccc5)cc4)CC3)c2cc1OC,110%,117%,86%,78%,115%,94%,81%,101%,95%,88%
O=Nc1c(-c2c(O)[nH]c3ccccc23)[nH]c2ccccc12,76%,88%,37%,5%,64%,55%,,7%,54%,10%
O=C1Nc2ccc(Br)cc2/C1=C\c1cc2c([nH]1)CCCC2,106%,101%,72%,59%,,,78%,,,
O=C1NC(=O)/C(=C\c2ccc3nccnc3c2)S1,85%,91%,86%,71%,108%,84%,64%,31%,89%,61%
O=C(Nc1cccc(Nc2cc(Nc3cccc(C(F)(F)F)c3)ncn2)c1)C1CC1,71%,91%,83%,79%,78%,88%,89%,89%,105%,97%
Cc1cc(Nc2nc(-c3ccccc3)nc3ccccc23)n[nH]1,,,66%,26%,,67%,46%,7%,61%,14%
Cc1nc2cc3nc(-c4cccs4)cnc3cc2n1C,114%,100%,107%,100%,120%,91%,89%,67%,112%,98%
Nc1cccc(-c2cc3c(Oc4cccc(O)c4)ncnc3[nH]2)c1,82%,,51%,11%,94%,102%,73%,29%,41%,7%
CCN(CC)CCCCN1c2ccccc2Oc2ccc(Cl)cc21,133%,146%,106%,106%,117%,115%,96%,105%,107%,95%
O=C1c2ccccc2-[n+]2ccc3c([nH]c4ccccc43)c21,98%,89%,80%,77%,97%,110%,85%,67%,99%,87%
CN(C)c1ccc(/C=C2\C(=O)Nc3ccccc32)cc1,93%,94%,83%,49%,114%,73%,49%,26%,82%,30%
O=C1Nc2cc(Br)ccc2/C1=C1/Nc2ccccc2/C1=N\O,90%,91%,21%,19%,71%,107%,34%,48%,91%,70%
N#Cc1cnc2cnc(NCc3cccnc3)cc2c1Nc1ccc(F)c(Cl)c1,64%,,-1%,-1%,91%,91%,2%,0%,93%,90%

Compound,residual activity [1],residual activity [2],residual activity [3],residual activity [4],residual activity [5],residual activity [6],residual activity [7],residual activity [8],residual activity [9],residual activity [10]
N#CC(C#N)=C(N)/C(C#N)=C/c1ccc(O)cc1,87%,,89%,75%,,,70%,78%,89%,88%
CCC(=O)Nc1ccc2ncnc(Nc3cccc(Br)c3)c2c1,95%,88%,84%,90%,93%,92%,90%,96%,83%,82%
Cc1cc2ncc(-c3ccccc3)nc2cc1C,93%,93%,84%,90%,,90%,72%,77%,94%,82%
Cc1cncc2cccc(S(=O)(=O)N3CCCN(C(=O)CN)C[C@H]3C)c12,87%,,73%,43%,,,74%,24%,91%,72%
C[C@@H](N)[C@H]1CC[C@H](C(=O)Nc2ccncc2)CC1,82%,85%,95%,,104%,106%,105%,87%,99%,108%
O=[N+]([O-])c1ccc(-c2nc(-c3ccc(F)cc3)c(-c3ccncc3)[nH]2)cc1,102%,104%,91%,90%,109%,127%,97%,87%,74%,63%
N#C/C(=C(\N)Sc1ccc(N)cc1)c1ccccc1C(F)(F)F,69%,88%,72%,54%,104%,101%,67%,62%,106%,91%
Cc1cccc(-c2[nH]c(C(C)(C)C)nc2-c2ccc3c(c2)OCO3)n1,96%,,85%,77%,,96%,75%,103%,101%,90%
CNc1cc2c(Nc3cccc(Br)c3)ncnc2cn1,112%,99%,88%,73%,84%,53%,109%,112%,92%,87%
COc1ccc(OC)c2c(=S)c3ccccc3[nH]c12,,89%,87%,74%,114%,110%,102%,84%,108%,94%
N#CCCc1ccc2c(c1)-c1[nH]c3ccc([N+](=O)[O-])cc3c1CC(=O)N2,39%,49%,30%,9%,,,69%,52%,38%,17%
COc1cc2ncc(-c3ccccc3)nc2cc1OC,80%,,90%,80%,,,69%,60%,92%,62%
Oc1ccc(-c2nc(-c3ccc(F)cc3)c(-c3ccncc3)[nH]2)cc1,105%,102%,95%,97%,90%,104%,92%,46%,91%,49%
Cc1ccc(S(=O)(=O)/C=C/C#N)cc1,74%,85%,90%,89%,105%,95%,96%,100%,111%,104%
c1ccc(-c2n[nH]c3c2oc2ccccc23)cc1,,,69%,44%,,,43%,7%,73%,34%
CC(C)n1cnc2c(NCc3ccccc3)nc(NCCCO)nc21,90%,80%,81%,81%,103%,110%,86%,77%,108%,100%
COc1cc2ncnc(Nc3ccc(NC(=O)c4ccccc4)cc3)c2cc1OC,98%,93%,105%,95%,,,77%,50%,,92%
COc1cc2ncnc(Nc3ccc(O)c(Br)c3)c2cc1OC,106%,106%,70%,54%,119%,80%,73%,28%,83%,47%
